Shown are actives, neighbours in structure and some others; about 2% of the full set was active somewhere.
KCNH2 3.1 inh: blocks the human KCNH2 3.1 channel isoform; 0.95% of 340,000 active; activity change, % (tested at about 1.8 µM); U2OS KCNH2 3.1, thallium flux FluxOr; active compounds read low;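 active means maximum activity change below -70%; inconclusive means maximum activity change from -70% to -50%; inactive means maximum activity change above -50%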;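 further: thallium influx rate constant from kinetic fluorescence after stimulation buffer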
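Channel expression came from 3.1 mutant virus (1.77 x 10^8 /mL) applied to suspended U2OS cells for 4 h. Flux was tracked with FluxOr dye plus Red40 quencher, and kinetic rate constants normalized to controls.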
CtBP-E1A blk: CtBP/E1A binding inhibition; AlphaScreen GST-E1A/His-CtBP binding, 1536-well; active compounds read low; 0.49% of 340,000 active; activity change, % (no concentration beside the values)
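In 5 uL wells, 23 nL compound meets equimolar GST-E1A and His-CtBP (5X stock 125 nM each) for 2 h, 37 °C. Beads (5X, 50 ug/mL) then 1 h, 37 °C, dark.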
KDM4E inh: inhibitors of human JMJD2E histone demethylase. JMJD2E catalytic domain, FDH-coupled NADH fluorescence (FDH is formaldehyde dehydrogenase). Potency, µM (doses to about 57.1 µM), for the others: at the top dose activity change, negative = inhibition, actives largely listed as inhibitors. 1.6% of 230,000 active. AID 2147; active means well fitted inhibition curve with a large enough effect, not every such curve was filed as active; inconclusive means small, poorly fitted or top-dose-only effect, or another doubt; inactive means no such curve, though single readings can be large or run the other way;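 further: potency means the concentration at half of the fitted maximal effect; 0% = wells with enzyme and -100% = buffer wells without enzyme; nearly all actives have a fitted effect of over 50% in size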
Six1-Eya2 blk: inhibitors of human Six1/Eya2 interaction; AlphaScreen GST-Six1/His-Eya2 binding, biochemical; active compounds read low; 0.56% of 360,000 active; Q15475+O00167; activity change, % (no concentration beside the values)
Target sequence (O00167 whole entry, looked up): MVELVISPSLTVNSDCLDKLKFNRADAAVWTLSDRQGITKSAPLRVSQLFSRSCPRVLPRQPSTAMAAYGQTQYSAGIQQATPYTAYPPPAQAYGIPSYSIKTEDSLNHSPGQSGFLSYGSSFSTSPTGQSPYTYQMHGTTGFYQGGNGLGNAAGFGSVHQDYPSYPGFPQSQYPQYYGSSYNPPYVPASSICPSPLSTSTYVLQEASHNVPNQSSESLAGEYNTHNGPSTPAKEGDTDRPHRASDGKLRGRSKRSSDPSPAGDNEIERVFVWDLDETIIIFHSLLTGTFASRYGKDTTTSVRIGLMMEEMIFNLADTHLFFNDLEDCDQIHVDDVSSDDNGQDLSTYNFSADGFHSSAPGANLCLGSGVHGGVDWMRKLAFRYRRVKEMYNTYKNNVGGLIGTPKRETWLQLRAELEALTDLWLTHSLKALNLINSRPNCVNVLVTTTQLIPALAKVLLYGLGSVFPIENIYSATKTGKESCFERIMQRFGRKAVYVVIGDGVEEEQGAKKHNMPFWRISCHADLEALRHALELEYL
Target sequence (Q15475 whole entry, looked up): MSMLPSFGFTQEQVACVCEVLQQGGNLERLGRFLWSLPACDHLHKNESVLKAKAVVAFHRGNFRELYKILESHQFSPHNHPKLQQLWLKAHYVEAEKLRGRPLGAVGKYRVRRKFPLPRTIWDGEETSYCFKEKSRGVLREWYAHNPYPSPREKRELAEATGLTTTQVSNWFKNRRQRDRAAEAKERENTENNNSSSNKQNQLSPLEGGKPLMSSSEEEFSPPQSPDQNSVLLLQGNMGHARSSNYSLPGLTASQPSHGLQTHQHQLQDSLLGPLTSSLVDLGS
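AlphaScreen luminescence read after one hour at 37 °C in darkness. Pin-transferred compounds met GST-Six1 and His-Eya2 protein (5X stock 250 nM/500 nM) plus glutathione donor and Ni-chelate acceptor beads (5X, 50 ug/mL).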
KCNH2 WT inh: KCNH2 (human, wildtype) channel inhibition. U2OS, BacMam KCNH2, thallium flux FluxOr; active compounds read low. 0.37% of 340,000 active. activity change, % at 1.84 µM;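 active means maximum activity change below -70%; inconclusive means maximum activity change between -70% and -50%; inactive means maximum activity change above -50%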
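U2OS cells were transduced with wild-type KCNH2 virus (2.03 x 10^8 / mL) for 4 h at room temperature, then cultured overnight at 37 C. Thallium flux was read with FluxOr dye. Rate constants were normalized to DMSO controls.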
* hit, by the source's call; ? = inconclusive; nt = not tested or not shown; + = active, no number; ! = repeats disagree. Unless noted, no stated cut-off is given here; in the data, active means activity change below about -65%; inconclusive means mostly about -30% to -63%; inactive means weaker than that. Unless noted, on the % scale 0 is the no-effect control and ±100 the full control effect.

SMILES	KCNH2 3.1 inh	CtBP-E1A blk	KDM4E inh	Six1-Eya2 blk	KCNH2 WT inh
Oc1cccc(C=NCc2ccccc2)c1O	6	-3	13µM*	-14	6
O=C(CCn1c(=O)c2sccc2n(CC(=O)NCc2ccco2)c1=O)NCc1ccccc1	3	53	-2%	0	-254*
CC1CN(C(=O)c2ccccc2)C(=Nc2cccc(S(=O)(=O)N(C)C)c2)S1 (stereo unspecified)	-9	11	2%	-3	1
Cn1c(=O)c2[nH]c(N3CCN(c4ccccc4)CC3)nc2n(C)c1=O	11	nt	12%	4	1
Cc1ccc(C(OCC(O)CN2CCCCC2)c2ccccc2)cc1 (stereo unspecified)	-34	1	nt	-3	7
CCOC(=O)c1sc(=S)[nH]c1C	-2	-3	nt	1	2
Cc1ccc(/C=N/NC(=O)Cc2c[nH]c3ccccc23)c(C)c1	5	-4	1%	-3	4
NC(=O)NC(=O)CC1S/C(=N/N=C/c2ccccc2)NC1=O (stereo unspecified)	5	-3	8%	8	-7
CCNc1nc(NCC)nc(N(CC)C(N)=S)n1	18	7	?	7	-7
Cc1cc(N/C=C\c2nnnn2-c2ccc(F)cc2)no1	6	6	8%	30	-121*
CC(OC(=O)c1ccc(Cl)c(S(=O)(=O)Nc2ccc(F)cc2)c1)C(=O)NC(N)=O (stereo unspecified)	-1	4	0%	6	-6
CCn1c(SCC(=O)c2ccc(O)c(O)c2)nnc1-c1ccc(C)cc1	-2	-1	25µM*	-9	7
CCCCCCCNC(=O)C1(CC2CC(c3cccc(Br)c3)=NO2)CCN(C(=O)CCCCCBr)CC1 (stereo unspecified)	-96*	-3	nt	-1	-123*
COc1ccc(N2Cc3ccccc3/C2=N\C(=O)Nc2ccccc2)cc1	-2	-2	-8%	-4	2
O=C1C(NS(=O)(=O)c2ccc(Cl)cc2)=C(N2CCCCC2)C(=O)c2ccccc21	-15	-81*	4%	-80*	0
CC(C)(C)c1ccc(C(=O)N2CCC3(CC2)NCCc2[nH]cnc23)cc1	4	-11	nt	-3	-5
O=C(/C=C/c1ccc(O)c(O)c1)c1ccccc1O	-24	1	25µM*	-5	4
Oc1ccc(CN2CCCc3ccccc32)c2cccnc12	4	0	8.9µM*	-93*	-4
C=CCSC1=NC(=O)/C(=C/c2cccs2)S1	1	-8	5%	3	-20
CCN1CCN(c2ccc(S(=O)(=O)N3CCOCC3)cc2NC(=O)/C=C/c2ccc([N+](=O)[O-])cc2)CC1	-75*	-14	nt	0	-7
CN1CCN(c2ccccc2NC(=O)c2cc3c(s2)-c2ccccc2OC3)CC1	-14	-79*	?	-1	16
COC(=O)c1ccc(OC(=O)c2cccs2)cc1	9	4	0%	-68*	-14
CCN(CC)c1ccc(/C=N/N2CCN(c3ccccc3OC)CC2)cc1	-2	-21	nt	-67*	15
COc1ccc(CNC(=O)CCCn2ncn3c(cc4occc43)c2=O)cc1	-114*	nt	nt	0	2
COCc1ccc(C(=O)N2CCN(CC(=O)N3CCCC3)CC2)cc1	-6	10	nt	0	nt
SMILES	KCNH2 3.1 inh	CtBP-E1A blk	KDM4E inh	Six1-Eya2 blk	KCNH2 WT inh
CC1(C)CC2CC(C)(CN2C(=O)COC(=O)c2ccc(Cl)c(N)c2)C1 (stereo unspecified)	-1	2	?	1	28
Cc1cc(C)c(CN2CCN(CCCn3ccc(NC(=O)OCc4ccccc4)nc3=O)CC2)c(C)c1	-82*	-1	nt	-1	-44
CC/C(=N\Nc1ccccc1[N+](=O)[O-])c1ccc(O)cc1	11	-71*	-1%	?	14
Cc1sc2nc(C(C)C)nc(SCC(=O)N3CCN(C(=O)c4ccco4)CC3)c2c1C	-2	-10	1%	-18	43
Cc1nnc(N2CCCC(C(=O)NCc3ccccc3F)C2)c2nn(-c3ccccc3)c(C)c12 (stereo unspecified)	-8	-3	nt	0	8
Clc1nssc1=Nc1ccc(Br)cc1	1	-5	11µM*	2	-11
O=C(Nc1ccc(Br)cn1)c1cccc(C(=O)Nc2ccc(Br)cn2)c1	-77*	13	nt	-7	10
O=C(CN1CCN(S(=O)(=O)N2CCCCCC2)CC1)Nc1ccc(Br)cc1	?	2	nt	-4	-101*
O=C(Nc1ccc(Br)cc1)N1CCCCCC1	11	1	nt	10	-21
CC(C)CC(N)c1csc(Nc2ncccn2)n1 (stereo unspecified)	nt	-71*	nt	?	nt
COc1ccc(C(=O)CSc2nnc3n2CCCN3C(=O)Nc2ccccc2)cc1	-6	1	6%	-8	5
COc1ccc(OCCSc2nnc(CCNC(=O)c3ccc(Cl)c(Cl)c3)n2C)cc1	4	-4	6%	-16	4
COc1cc(SC#N)ccc1N=Cc1c(C)[nH]n(-c2ccc(C)c(C)c2)c1=O	13	?	1%	-66*	0
S=c1[nH]nc(-c2ccncc2)n1Cc1ccco1	1	2	-7%	0	7
O=C(CCn1nc(-c2ccccc2)ccc1=O)NCCCN1CCCCCC1	2	-1	-20%	-1	6
CN(C)Cc1c(C(=O)N/N=C/c2ccc(OCc3ccc(F)cc3)cc2)nnn1-c1nonc1N	-76*	5	nt	3	-38
COc1ccc2nc(SCc3cnc(C)nc3N)[nH]c2c1	-9	0	3%	1	4
O=C(Nc1cccc(Cl)c1)c1nc[nH]c1C(=O)Nc1ccccc1F	19	-3	nt	-4	-71*
C[C@@H]1CCCCO[C@@H](CN(C)C(=O)CCC(F)(F)F)[C@@H](C)CN([C@H](C)CO)C(=O)c2cc(N(C)C)ccc2O1	35	5	nt	-4	-12
Cc1cccc(NCc2ccc(O)c3ncccc23)c1C	9	-89*	-14%	-74*	9
CC(C)C(=O)NC(c1ccccc1)c1cc([N+](=O)[O-])c2cccnc2c1O (stereo unspecified)	2	-91*	?	-90*	16
O=C(c1ccccc1)c1nn(-c2ccc(Cl)cc2)c(=O)cc1C(F)(F)F	9	?	?	-15	-17
S=c1cnc2ccccc2[nH]1	nt	3	11µM*	-1	3
O=c1[nH]c2ccccc2n1C1CCCCC1	3	1	3%	8	-84*
CCOc1ccccc1OCCCC(=O)N1CCN(S(=O)(=O)c2ccccc2C#N)CC1	2	-1	nt	3	-1

Screens from PubChem.
